The text below walks through data of PubChem BioAssay (NCATS).

Test [1] in a line: S16 Schwann cell viability assay (CellTiter-Glo assay) (AID 624031).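 Also: cellular ATP luminescence as a viability measure; nearly all actives have a fitted effect of over 70% in size.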 In outline: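 Native S16 rat Schwann cells in DMEM/10% FBS without phenol red were incubated overnight, then exposed to compounds for 24 h at 37 °C/5% CO2. Viability was read as ATP luminescence (CellTiter-Glo), normalized to no-cell wells and DMSO (0%).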
In a further test the test system is ATS189. Briefly: qHTS profiling for inhibitors of Plasmodium falciparum proliferation (AID 504749). Also: nearly all actives have a fitted effect of over 60% in size. Also: potency is read from the fitted curve at half-maximal effect. The following applies: P. falciparum in erythrocytes, SYBR Green DNA, 72 h; series mostly up to 12.8 µM. In short, it runs like this:
(§1)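 Three-day growth assay of blood-stage parasites in erythrocytes (0.3% parasitemia, 2.5% hematocrit) at 37 C, 5% CO2, quantified by SYBR Green DNA staining after overnight detergent lysis.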

For the next test, the system named is ATS95. Described as above. The conditions noted are these: P. falciparum in erythrocytes, SYBR Green DNA, 72 h; series mostly up to 12.8 µM. In outline: as §1
For a further test, the system named is CP185. Described as above. The conditions noted are these: P. falciparum in erythrocytes, SYBR Green DNA, 72 h; series mostly up to 12.8 µM. In outline: as §1
In the next test the test system is CP201. The description is as above. The following applies: P. falciparum in erythrocytes, SYBR Green DNA, 72 h; series mostly up to 12.8 µM. In short, it runs like this:
as §1

The subject of another test is CP203. The description is as above. The conditions noted are these: P. falciparum in erythrocytes, SYBR Green DNA, 72 h; series mostly up to 12.8 µM. In outline:
as §1

In another test the test system is CP237. Described as above. The following applies: P. falciparum in erythrocytes, SYBR Green DNA, 72 h; series mostly up to 12.8 µM. In outline:
as §1

The subject of another test is CP247. The test is described as above. The following applies: P. falciparum in erythrocytes, SYBR Green DNA, 72 h; series mostly up to 12.8 µM. In short, it runs like this:
as §1

A further test concerns CP260. The description is as above. The following applies: P. falciparum in erythrocytes, SYBR Green DNA, 72 h; series mostly up to 12.8 µM. In outline:
as §1

For a further test, the system named is CP265. Described as above. The conditions noted are these: P. falciparum in erythrocytes, SYBR Green DNA, 72 h; series mostly up to 12.8 µM. In outline:
as §1

The subject of a further test is CP266. The test is described as above. The conditions noted are these: P. falciparum in erythrocytes, SYBR Green DNA, 72 h; series mostly up to 12.8 µM. In outline:
as §1

The subject of a further test is CP286. Described as above. The conditions noted are these: P. falciparum in erythrocytes, SYBR Green DNA, 72 h; series mostly up to 12.8 µM. In outline:
as §1

A further test relates to CP325. Described as above. The conditions noted are these: P. falciparum in erythrocytes, SYBR Green DNA, 72 h; series mostly up to 12.8 µM. In outline:
as §1

The test system of the next test is DIV17. The description is as above. The following applies: P. falciparum in erythrocytes, SYBR Green DNA, 72 h; series mostly up to 12.8 µM. In short, it runs like this:
as §1

The subject of another test is DIV30. The test is described as above. The following applies: P. falciparum in erythrocytes, SYBR Green DNA, 72 h; series mostly up to 12.8 µM. In outline:
as §1

Another test relates to Dd2. Described as above. The following applies: P. falciparum in erythrocytes, SYBR Green DNA, 72 h; series mostly up to 12.8 µM. In outline:
as §1

The subject of another test is ICS. The test is described as above. The conditions noted are these: P. falciparum in erythrocytes, SYBR Green DNA, 72 h; series mostly up to 12.8 µM. In short, it runs like this: as §1
The next test deals with PAD. The test is described as above. The conditions noted are these: P. falciparum in erythrocytes, SYBR Green DNA, 72 h; series mostly up to 12.8 µM. In outline: as §1
The test system of a further test is TAB165. The description is as above. The conditions noted are these: P. falciparum in erythrocytes, SYBR Green DNA, 72 h; series mostly up to 12.8 µM. In short, it runs like this: as §1
The test system of a further test is CP262. Described as above. The conditions noted are these: P. falciparum in erythrocytes, SYBR Green DNA, 72 h; series mostly up to 12.8 µM. In outline: as §1

The structures appear in SMILES notation. Results filed as inconclusive are left out. Active and inactive are the calls of the source. Calls follow the shape of the dose curve; as a rule, active = well fitted curve in the direction sought with a large enough effect; inconclusive = small, poorly fitted or top-dose-only effect, or another doubt; inactive = no such curve, though single readings can be large; an effect the other way counts as inactive or inconclusive.

With `CC(C)NC[C@H]1CCc2cc(CO)c([N+](=O)[O-])cc2N1`, in test [1], the compound was called inactive. In addition, the Potency result in the test with ATS189, in the test on ATS95, in the test on CP185, in the test on CP201, with CP203 and in the test on CP237 was “inactive” in each case. For the same compound, the Potency entry with CP247, with CP260, in the test on CP265, with CP266, with CP286 and in the test with CP325 was “inactive” throughout. The Potency result in the test on DIV17, in the test with DIV30, with Dd2, in the test on ICS, in the test with PAD and with TAB165 was “inactive” throughout.

Regarding `CCN[C@@H]1CN(CCCOC)S(=O)(=O)c2sc(S(N)(=O)=O)cc21`, the compound was classed as inactive in [1]. For the same compound, the Potency entry in the test with ATS189, with ATS95, with CP185, in the test on CP201, in the test on CP203 and with CP237 was “inactive” each time. In addition, the Potency entry in the test on CP247, in the test on CP260, in the test with CP262, with CP265, in the test on CP266 and in the test on CP286 was “inactive” throughout. Besides, the Potency result with CP325, in the test on DIV17, in the test with DIV30, with Dd2, in the test on ICS and in the test on PAD was “inactive” in each case. The Potency result in the test with TAB165 was “inactive”.

Turning to `Cn1nnnc1SCC1=C(C(=O)O)N2C(=O)[C@@H](NC(=O)[C@@H](O)c3ccccc3)[C@@H]2SC1`, the compound was classed as inactive in test [1]. In addition, the Potency result in the test with ATS189, with ATS95, in the test on CP185, in the test on CP201, in the test on CP203 and in the test on CP237 was “inactive” in each case. In addition, the Potency entry in the test on CP247, in the test on CP260, with CP262, in the test with CP265, in the test on CP266 and with CP286 was “inactive” each time. In addition, the Potency entry with CP325, with DIV17, in the test on DIV30, with Dd2, in the test with ICS and with PAD was “inactive” throughout. Moreover, the Potency result in the test with TAB165 was “inactive”.

For the compound `COc1cc2nc(N3CCN(C(=O)[C@@H]4COc5ccccc5O4)CC3)nc(N)c2cc1OC`, the result in [1] was inactive. Besides, the Potency result with ATS189, in the test on CP201, in the test on CP265, with CP266 and with CP325 was “inactive” each time. Also, the Potency with DIV17 was 6.75 µM (active).

Turning to `C=C1c2c(Cl)ccc(O)c2C(O)=C2C(=O)[C@@]3(O)C(O)=C(C(N)=O)C(=O)[C@@H](N(C)C)[C@@H]3[C@@H](O)[C@H]12`, in [1], the result was inactive. The Potency entry in the test with ATS95, in the test on CP185, in the test on CP201, with CP203, with CP247 and in the test on CP262 was “inactive” in each case. Moreover, the Potency entry with CP265, with CP266, in the test on CP325, in the test on DIV17, in the test with DIV30 and in the test with PAD was “inactive” in each case. The Potency with Dd2 was 2.24 µM (active).

`CS(=O)(=O)c1ccc([C@H](O)[C@H](CF)NC(=O)C(Cl)Cl)cc1`: the compound was called inactive in test [1].

As for `CCCCC[C@H](O)/C=C\[C@@H]1[C@H](O)CC(=O)[C@@H]1CCCCCCC(=O)O`, the result in test [1] was inactive. Moreover, the Potency entry in the test on ATS189, in the test with ATS95, with CP185, in the test on CP201, in the test with CP203 and in the test on CP237 was “inactive” throughout. Moreover, the Potency entry in the test on CP247, in the test with CP260, in the test on CP262, in the test with CP265, in the test on CP266 and with CP286 was “inactive” each time. Further, the Potency entry in the test on CP325, in the test with DIV30, in the test with Dd2, in the test with PAD and in the test on TAB165 was “inactive” in each case. Further, the Potency in the test with ICS is 3.55 µM (active).

On to `CO[C@H]1[C@H](O[C@H]2O[C@@H](C)[C@@H](O[C@@H]3C[C@](C)(O)[C@H](O)[C@H](C)O3)[C@@H](N(C)C)[C@@H]2O)[C@@H](CC=O)C[C@@H](C)[C@@H](O[C@H]2CC[C@H](N(C)C)[C@H](C)O2)/C=C\C=C/C[C@@H](C)OC(=O)C[C@H]1O`, for which the compound was called inactive in [1]. Besides, the Potency result in the test on ATS189, with CP201, in the test on CP247, in the test on CP265, in the test on DIV17 and in the test on DIV30 was “inactive” throughout. Also, the Potency entry in the test with Dd2, in the test on PAD and with TAB165 was “inactive” in each case.

Regarding `O=C1O[C@@H]([C@@H](O)CO)[C@@H](O)[C@H]1O`, the Potency result with ATS189, in the test on ATS95, in the test with CP185, in the test on CP201, in the test with CP203 and with CP237 was “inactive” throughout. In addition, the Potency entry in the test with CP247, in the test on CP260, with CP262, in the test on CP265, with CP266 and with CP286 was “inactive” in each case. Also, the Potency entry with CP325, in the test on DIV17, in the test with DIV30, with Dd2, in the test with ICS and in the test on PAD was “inactive” throughout. The Potency entry in the test with TAB165 is “inactive”.

As for `C[C@H]1CS(=O)(=O)CCN1/N=C\c1ccc([N+](=O)[O-])o1`, the Potency result in the test with ATS189, in the test on ATS95, in the test on CP185, with CP201, in the test with CP203 and in the test on CP237 was “inactive” each time. For the same compound, the Potency entry in the test with CP247, in the test with CP262, in the test with CP265, in the test on CP266, in the test on CP286 and with CP325 was “inactive” each time. Besides, the Potency entry with DIV30, with Dd2, with ICS, in the test on PAD and in the test with TAB165 was “inactive” throughout.

Take `CCCC(=O)Nc1ccc(OC[C@@H](O)CNC(C)C)c(C(C)=O)c1`: the result in test [1] was inactive.

For the compound `CCCCC[C@H](O)/C=C\[C@H]1[C@H](C/C=C\CCCC(=O)O)[C@@H](O)C[C@H]1O` (tested in a mixture with another compound), the call in test [1] was inactive. In addition, the Potency entry with ATS189, with ATS95, in the test with CP185, in the test on CP201, in the test on CP203 and with CP237 was “inactive” in each case. For the same compound, the Potency entry with CP247, in the test with CP260, with CP262, in the test with CP265, in the test with CP266 and with CP286 was “inactive” in each case. The Potency entry with CP325, in the test on DIV17, in the test with DIV30, in the test with Dd2, with ICS and in the test with PAD was “inactive” in each case. The Potency result in the test with TAB165 is “inactive”.

For the compound `O[C@@](CCN1CCCC1)(c1ccccc1)C1CCCCC1`, in test [1], the result was inactive. The Potency entry with ATS189, with CP185, in the test on CP237, in the test with CP260, in the test on CP262 and with CP266 was “inactive” each time. Further, in the test on CP286, the Potency result was “inactive”. Also, the Potency in the test on DIV17 was 3.22 µM (active).

As to `NC[C@@H]1O[C@H](O[C@@H]2[C@H](O[C@@H]3O[C@H](CO)[C@@H](O)[C@@H]3O)[C@@H](O)[C@@H](N)C[C@H]2N)[C@@H](N)[C@H](O)[C@@H]1O`, in test [1], the result was inactive. In addition, the Potency entry in the test on ATS189, with ATS95, with CP185, in the test with CP201, in the test with CP203 and in the test on CP237 was “inactive” in each case. Besides, the Potency result in the test on CP247, in the test on CP260, in the test with CP262, in the test with CP265, in the test on CP266 and with CP286 was “inactive” in each case. Further, the Potency result in the test with CP325, in the test on DIV17, in the test on DIV30, in the test on Dd2, in the test on ICS and with PAD was “inactive” in each case. Besides, in the test with TAB165, the Potency result is “inactive”.
